# Measured values taken from the supplement of paper PMC12494721.
# Counter-ions that a name gives are not always drawn.
# Assays:
# Conditions in all cases: incubation time: 27 h, anaerobic, 37 °C;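 for the amine columns active = adjusted P below 0.05 in both replicates with a change the same way and a mean fold change under 0.8 or over 1.25; inactive = the rest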
# [1] = tested on: Clostridium sporogenes DSM 1664; assay: growth (OD595) fold change vs plate DMSO controls (fold change (ratio)); higher = more growth
# In short: (§1)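 Growth is calculated as fold change against the median of the DMSO control wells on each plate. Readings at 595 nm from anaerobic mGAM cultures (96-well, 27 h, 37 °C) were blank-subtracted, background-corrected with 20 µM compound solutions in water, and converted to OD by a calibration factor of 5. Fold changes above 1.5 were recorded as NA, and results are means of 2 biological replicates.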
# Escherichia coli IAI1 [2] = assay: as above
# In short: as §1
# [3] = tested on: Klebsiella aerogenes DSM 30053; assay: as above
# In short: as §1
# [4] = tested on: Ruminococcus gnavus DSM 108212; assay: as above
# In short: as §1
# [5] = tested on: Klebsiella aerogenes DSM 30053; assay: fold change of Histamine concentration vs plate DMSO controls (fold change (ratio)); higher = more amine produced, active = hit call of the paper (significant change in both replicates, either direction)
# In short: (§2)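 Using LC–triple-quadrupole MS with dynamic MRM, amines were quantified against external calibration curves and corrected for drift within each batch. Samples were whole anaerobic mGAM cultures of four gut strains, grown 27 h at 37 °C from OD 0.1 before 1:1 dilution, extracted with cold acetonitrile/methanol containing 0.1% formic acid and centrifuged. Compounds were present at 20 µM final (sweeteners at 50 µM final). The numbers are fold changes versus plate DMSO controls, each the mean of 2 biological replicates.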
# [6] = tested on: Clostridium sporogenes DSM 1664; assay: fold change of Tryptamine concentration vs plate DMSO controls (fold change (ratio)); higher = more amine produced, active = hit call of the paper (significant change in both replicates, either direction)
# In short: as §2
# [7] = tested on: Ruminococcus gnavus DSM 108212; assay: as above
# In short: as §2
# Escherichia coli IAI1 [8] = assay: fold change of Putrescine concentration vs plate DMSO controls (fold change (ratio)); higher = more amine produced, active = hit call of the paper (significant change in both replicates, either direction)
# In short: as §2
# [9] = tested on: Klebsiella aerogenes DSM 30053; assay: as above
# In short: as §2
# Escherichia coli IAI1 [10] = assay: fold change of Cadaverine concentration vs plate DMSO controls (fold change (ratio)); higher = more amine produced, active = hit call of the paper (significant change in both replicates, either direction)
# In short: as §2
# [11] = tested on: Klebsiella aerogenes DSM 30053; assay: as above
# In short: as §2
# [12] = tested on: Ruminococcus gnavus DSM 108212; assay: fold change of 2-Phenylethylamine concentration vs plate DMSO controls (fold change (ratio)); higher = more amine produced, active = hit call of the paper (significant change in both replicates, either direction)
# In short: as §2
SMILES,growth [1],growth (Escherichia coli IAI1 [2]),growth [3],growth [4],fold change of Histamine concentration [5],fold change of Tryptamine concentration [6],fold change of Tryptamine concentration [7],fold change of Putrescine concentration (Escherichia coli IAI1 [8]),fold change of Putrescine concentration [9],fold change of Cadaverine concentration (Escherichia coli IAI1 [10]),fold change of Cadaverine concentration [11],fold change of 2-Phenylethylamine concentration [12]
CC(=O)c1cc2cccc(OCC(O)CNC(C)C)c2o1 (stereo not given) [Befunolol] (20 µM),0.992,1.1,0.953,0.98,1.07 (inactive),1.06 (inactive),1.02 (inactive),1.06 (inactive),0.972 (inactive),0.997 (inactive),0.995 (inactive),1.06 (inactive)
CN(C)CCOC(c1ccccc1)c1ccccc1 [Diphenhydramine hydrochloride] (20 µM),0.881,0.994,0.974,1.25,1 (inactive),1.05 (inactive),0.945 (inactive),0.962 (inactive),0.996 (inactive),0.98 (inactive),0.985 (inactive),0.914 (inactive)
CC(C)(C#N)c1cc(Cn2cncn2)cc(C(C)(C)C#N)c1 [Anastrozole] (20 µM),0.911,1.16,1.01,1.02,1.02 (inactive),1.11 (inactive),1.09 (inactive),1.06 (inactive),0.954 (inactive),1.01 (inactive),0.994 (inactive),1.1 (inactive)
NC(=O)c1cccnc1 [Nicotinamide] (20 µM),0.909,0.979,0.964,0.672,0.994 (inactive),0.971 (inactive),0.993 (inactive),1.02 (inactive),0.896 (inactive),1 (inactive),1.1 (inactive),0.953 (inactive)
CCN[C@H]1CN(CCCOC)S(=O)(=O)c2sc(S(N)(=O)=O)cc21 [Brinzolamide] (20 µM),1.17,1.04,1,1.04,1 (inactive),1.02 (inactive),0.944 (inactive),1.05 (inactive),0.989 (inactive),1.01 (inactive),1 (inactive),0.899 (inactive)
C=CCOC(Cn1ccnc1)c1ccc(Cl)cc1Cl (stereo not given) [Enilconazole] (20 µM),1.05,0.989,0.991,0.919,0.966 (inactive),1.19 (inactive),1.15 (inactive),0.862 (inactive),1.01 (inactive),0.939 (inactive),1.13 (inactive),1.56 (active)
C=C1c2cccc(O)c2C(O)=C2C(=O)[C@]3(O)C(O)=C(C(N)=O)C(=O)[C@@H](N(C)C)[C@@H]3[C@@H](O)[C@H]12 [Methacycline hydrochloride] (20 µM),0,0.0377,0.0637,0.836,0.0707 (active),0.0282 (active),0.461 (active),0.177 (active),0.486 (active),0.294 (active),0.536 (active),0.58 (inactive)
CC1=C(C)C(=O)C(C(CCCCCC(=O)O)c2ccccc2)=C(C)C1=O (stereo not given) [Seratrodast] (20 µM),0.927,0.998,1,0.979,1 (inactive),1.01 (inactive),0.908 (inactive),1.05 (inactive),1.02 (inactive),0.965 (inactive),1.01 (inactive),0.899 (inactive)
O=C(CO)[C@@H](O)[C@H](O)[C@H](O)CO [D(-) Fructose] (50 µM),1.01,1.02,0.988,0.986,0.994 (inactive),0.929 (inactive),0.925 (inactive),1.04 (inactive),0.987 (inactive),1.07 (inactive),0.981 (inactive),0.919 (inactive)
COc1cc2nc(N3CCN(C(=O)C4CCCO4)CC3)nc(N)c2cc1OC (stereo not given) [Terazosin hydrochloride] (20 µM),1.07,1.02,1,0.977,1.08 (inactive),1.03 (inactive),0.952 (inactive),0.936 (inactive),1.03 (inactive),1 (inactive),1.01 (inactive),0.948 (inactive)
O=C(O)c1cc(=O)c2c(OCC(O)COc3cccc4oc(C(=O)O)cc(=O)c34)cccc2o1 [Cromolyn disodium salt] (20 µM),1.06,1.05,1.02,1.11,0.943 (inactive),0.983 (inactive),1.04 (inactive),0.994 (inactive),0.96 (inactive),0.99 (inactive),0.979 (inactive),1.06 (inactive)
[S] (20 µM),1.07,0.919,0.964,0.976,0.924 (inactive),0.999 (inactive),1.01 (inactive),1.02 (inactive),0.962 (inactive),0.951 (inactive),1 (inactive),1.02 (inactive)
Cn1c(NCCN(CCO)CCCc2ccc([N+](=O)[O-])cc2)cc(=O)n(C)c1=O [Nifekalant] (20 µM),1.11,1.06,1.08,1.22,0.994 (inactive),1.01 (inactive),1.01 (inactive),1.04 (inactive),1.02 (inactive),0.971 (inactive),1.01 (inactive),0.997 (inactive)
Cc1cc(C(C)(C)C)c(O)c(C)c1CC1=NCCN1 [Oxymetazoline hydrochloride] (20 µM),0.934,1.02,0.987,0.978,0.947 (inactive),1.03 (inactive),1.01 (inactive),0.983 (inactive),0.958 (inactive),0.968 (inactive),1.01 (inactive),0.996 (inactive)
CS(=O)(=O)c1ccc([C@@H](O)[C@@H](CF)NC(=O)C(Cl)Cl)cc1 [Florfenicol] (20 µM),0,0.0375,0.0697,0.306,0.0871 (active),0.0346 (active),0.122 (active),0.217 (active),0.459 (inactive),0.177 (active),0.508 (inactive),0.143 (active)
CCC1(C)CC(=O)NC1=O (stereo not given) [Ethosuximide] (20 µM),0.953,1,1.07,0.928,0.991 (inactive),1.07 (inactive),0.992 (inactive),1 (inactive),0.995 (inactive),0.995 (inactive),1.03 (inactive),1.02 (inactive)
CS(=O)(=O)c1ccc(C2=C(c3ccccc3)C(=O)OC2)cc1 [Rofecoxib] (20 µM),1,0.962,0.973,1.1,0.981 (inactive),1.2 (inactive),1.08 (inactive),1.02 (inactive),0.99 (inactive),1.04 (inactive),1.01 (inactive),1.07 (inactive)
Cc1nnc(NS(=O)(=O)c2ccc(N)cc2)s1 [Sulfamethizole] (20 µM),0.987,1.05,1.06,1.12,0.935 (inactive),0.928 (inactive),0.884 (inactive),0.961 (inactive),0.981 (inactive),1.03 (inactive),0.995 (inactive),0.815 (inactive)
O=c1[nH]c(=O)n([C@H]2C[C@H](O)[C@@H](CO)O2)cc1F [Floxuridine] (20 µM),0.467,0.882,0.907,1.41,0.675 (active),0.514 (inactive),0.748 (active),0.593 (active),0.903 (inactive),0.889 (inactive),1.02 (inactive),0.884 (inactive)
Cn1cc([S+](C)[O-])c(=O)c2ccc(F)cc21 (stereo not given) [Flosequinan] (20 µM),0.995,1,1.01,1.06,1.03 (inactive),0.946 (inactive),0.958 (inactive),0.994 (inactive),1.02 (inactive),1.04 (inactive),0.999 (inactive),0.938 (inactive)
NC[C@H]1CC[C@H](C(=O)O)CC1 [Tranexamic acid] (20 µM),1.06,1.02,1,1.14,0.965 (inactive),1.03 (inactive),0.85 (inactive),0.977 (inactive),1.01 (inactive),1.01 (inactive),1.01 (inactive),0.849 (inactive)
CCCC(=O)Nc1ccc(OCC(O)CNC(C)C)c(C(C)=O)c1 (stereo not given) [Acebutolol hydrochloride] (20 µM),0.937,0.989,0.971,0.781,1.06 (inactive),1.03 (inactive),1.03 (inactive),0.996 (inactive),1.01 (inactive),0.958 (inactive),0.99 (inactive),0.985 (inactive)
c1ccc(-c2ccc(C(c3ccccc3)n3ccnc3)cc2)cc1 (stereo not given) [Bifonazole] (20 µM),1.27,1.08,1.02,0.817,0.99 (inactive),0.923 (inactive),0.82 (inactive),1.04 (inactive),1.01 (inactive),0.981 (inactive),1 (inactive),0.927 (inactive)
c1ccc2c(c1)ccc1ccccc12 [Phenanthrene] (20 µM),0.976,0.992,0.975,0.96,1 (inactive),1.02 (inactive),1.07 (inactive),0.992 (inactive),0.817 (inactive),0.904 (inactive),1.12 (inactive),1.09 (inactive)
Cc1ccc(C(C)NC(=O)[C@@H](NC(=O)OC(C)C)C(C)C)cc1 (stereo not given in full) (20 µM),1.07,1.02,1.04,0.999,1.02 (inactive),1.02 (inactive),1.03 (inactive),0.974 (inactive),1 (inactive),1.03 (inactive),1.02 (inactive),1.07 (inactive)
